In the supplement of paper PMC8975748:
Structures can show the parent of a compound that is named as a salt.

Tested on: Saccharomyces cerevisiae BY4741 SeMeCo community
Test: z-score of subpopulation abundance vs DMSO median, subpopulation auxotrophic for LU; higher = larger share of this subpopulation than in DMSO controls
Details: 10 µM; 24 h; SM minimal medium; subpopulation (auxotrophy): LU
Description: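 Fluorescent four-plasmid SeMeCo (self-establishing metabolically cooperating S. cerevisiae BY4741 community; plasmids pH-mRuby2, pL-mWasabi, pU-eCFP, pM-TagRFP657) was grown 24 h in minimal SM medium with each Selleck FDA-approved drug at 10 µM in 384-well plates. Cells were fixed and imaged by high-content confocal microscopy. For each auxotrophic subpopulation (and the prototroph), a z-score gives the deviation from the DMSO vehicle-control population median.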

Row | SMILES | z-score of subpopulation abundance
1 | C=C[C@H]1CN2CC[C@H]1C[C@H]2[C@H](O)c1ccnc2ccccc12 [Cinchonidine] | 0.59
2 | CC1(C)SC2C(N)C(=O)N2C1C(=O)O (centres undefined) [6-Aminopenicillanic acid] | 0.32
3 | COc1ccc(C(CN(C)C)C2(O)CCCCC2)cc1 (centres undefined) [Venlafaxine HCl] | -0.06
4 | CC[C@H]1[C@@H]2C[C@H]3[C@@H]4N(C)c5ccccc5[C@]45C[C@@H]([C@@H]2[C@H]5O)N3[C@@H]1O [Ajmaline] | -0.26
5 | CN1[C@@H]2CC[C@H]1C[C@@H](OC(=O)[C@H](CO)c1ccccc1)C2 [Hyoscyamine] | 0.31
6 | COc1ccc2c3c([nH]c2c1)C(C)=NCC3 [Harmaline] | -7.5
7 | CN1[C@@H]2C[C@@H](OC(=O)[C@H](CO)c3ccccc3)C[C@H]1[C@@H]1O[C@@H]12 [Scopolamine HBr trihydrate] | -0.6
8 | C[CH2][Hg][S]c1ccccc1C(=O)[O-].[Na+] [Thimerosal] | 11.1
9 | CN(C)[C@@H]1C(=O)C(C(N)=O)=C(O)[C@@]2(O)C(=O)C3=C(O)c4c(O)cccc4[C@@](C)(O)[C@H]3C[C@@H]12 [Tetracycline HCl] | -0.24
10 | COc1ccc(C(CN(C)C)C2(O)CCCCC2)cc1 (centres undefined) [Venlafaxine] | 0.97
11 | CN(C)[C@@H]1C(=O)C(C(N)=O)=C(O)[C@@]2(O)C(=O)C3=C(O)c4c(O)cccc4[C@@](C)(O)[C@H]3[C@H](O)[C@@H]12 [Oxytetracycline Dihydrate] | -0.6
12 | C[C@@H]1O[C@@H](O[C@H]2C[C@@H](O)[C@]3(CO)[C@H]4[C@H](O)C[C@]5(C)[C@@H](C6=CC(=O)OC6)CC[C@]5(O)[C@@H]4CC[C@]3(O)C2)[C@H](O)[C@H](O)[C@H]1O [Ouabain] | -0.53
13 | CC[C@@]1(O)C(=O)OCc2c1cc1n(c2=O)Cc2cc3ccccc3nc2-1 [Camptothecin] | -0.54
14 | C=CCN1C[C@H](C(=O)N(CCCN(C)C)C(=O)NCC)C[C@@H]2c3cccc4[nH]cc(c34)C[C@H]21 [Cabergoline] | 1.61
15 | Oc1cc(Cl)ccc1Oc1ccc(Cl)cc1Cl [Triclosan] | -0.23
16 | O=c1[nH]c2ccccc2n1CCCN1CCC(n2c(=O)[nH]c3cc(Cl)ccc32)CC1 [Domperidone] | 0.48
17 | Oc1cccc2cccnc12 [8-Hydroxyquinoline] | -0.63

Row | SMILES | z-score of subpopulation abundance
18 | CN(C)C(=O)Oc1cccc([N+](C)(C)C)c1 [Neostigmine Bromide] | 0.79
19 | Nc1ccncc1 [4-Aminopyridine] | 0.6
20 | COc1cc2c(cc1OC)C1CC(=O)C(CC(C)C)CN1CC2 (centres undefined) [Tetrabenazine (Xenazine)] | -0.11
21 | COc1ccc2c(c1)[C@]13CCCC[C@@H]1[C@H](C2)N(C)CC3 [Dextromethorphan hydrobromide hydrate] | 0.05
22 | O=c1cccc2n1C[C@@H]1CNC[C@H]2C1 [Cytisine] | 0.11
23 | CN1[C@@H]2CC[C@H]1C[C@@H](OC(=O)C(CO)c1ccccc1)C2 (some centres undefined) [Atropine sulfate monohydrate] | -0.08
24 | CN[C@@H]1[C@@H](O)[C@@H](O[C@@H]2[C@@H](O)[C@H](O[C@H]3O[C@H]([C@@H](C)O)[C@@H](O)[C@H](O)[C@H]3N)[C@@H](N)C[C@H]2N)OC[C@]1(C)O [Geneticin (G418 Sulfate)] | 0.61
25 | CCCCCCCCCCCCCCCC[n+]1ccccc1 [Cetylpyridinium Chloride] | 4.67
26 | CN1C(=O)COc2c(C(=O)NC3CN4CCC3CC4)cc(Cl)cc21 (centres undefined) [Azasetron HCl] | -0.43
27 | COC(=O)C1=CCCN(C)C1 [Arecoline HBr] | 0.1
28 | C[C@@H]1CC[C@H]2[C@@H](C)C(=O)O[C@@H]3O[C@@]4(C)CC[C@@H]1[C@]32OO4 [Artemisinin] | -0.94
29 | CCCN1C[C@H](CSC)C[C@@H]2c3cccc4[nH]cc(c34)C[C@H]21 [Pergolide Mesylate] | -0.8
30 | Nc1nc(N)nc(NC2CC2)n1 [Cyromazine] | 0.73
31 | Cc1cc(O)ccc1Cl [Chlorocresol] | -0.74
32 | NCCc1c[nH]c2ccc(O)cc12 [Serotonin HCl] | -0.51
33 | O=[N+]([O-])C(Br)(CO)CO [Bronopol] | 0.26
34 | CC(C)(O)C(Cl)(Cl)Cl [Chlorobutanol] | 0.52
